# In PubChem BioAssay (NCI):
# Where “and” joins values, the source holds several entries; their conditions need not be identical. Equal values may be shown once. About 79,000 compounds went through this panel and 15% of them were active in at least one assay; those are over-represented in the sample as a whole. Unmarked numbers belong to inactive results. Calls of active or inactive are those of the source. No stated cut-off is given here; in the data, active means growth inhibition above about 70%; inactive means the rest.
# What was measured:
# [1] = NCI Yeast Anticancer Drug Screen. Data for the rad50 strain (AID 155);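 further: 0% = growth of vehicle-only cultures of the same strain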; details: S. cerevisiae rad50 strain growth inhibition, active compounds read high; at 50.0 µM unless noted
# In short: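 Cells are treated with compound, grown, and their growth is then scored against vehicle-only cultures of the same repair-deficient yeast strain.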
# [2] = NCI Yeast Anticancer Drug Screen. Data for the mec2-1 strain (AID 157); details: S. cerevisiae mec2-1 strain, active compounds read high; at 50.0 µM unless noted
# In short: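 Strain: mec2-1 (DNA repair/cell cycle alteration). Compound exposure, then growth measured; inhibition expressed relative to vehicle.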
# [3] = NCI Yeast Anticancer Drug Screen. Data for the sgs1 mgt1 strain (AID 161);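 further: 0% = growth of cultures given vehicle only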; details: S. cerevisiae sgs1 mgt1 strain, active compounds read high; at 50.0 µM unless noted
# In short: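 Mutant yeast exposed to compound; growth scored against vehicle-only wells.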
# [4] = NCI Yeast Anticancer Drug Screen. Data for the cln2 rad14 strain (AID 165);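 further: 0% = growth equal to vehicle treated cultures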; details: S. cerevisiae cln2 rad14 strain, active compounds read high; at 50.0 µM unless noted
# In short: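 Compounds are applied to the cln2 rad14 yeast strain, and growth is then compared with that of vehicle-treated cultures to give inhibition.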
# [5] = NCI Yeast Anticancer Drug Screen. Data for the bub3 strain (AID 167); details: S. cerevisiae bub3 mutant strain, active compounds read high; at 50.0 µM unless noted
# In short: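 Part of a panel of yeast mutants defective in DNA damage repair or cell cycle regulation. Each strain is grown with compound, and inhibition is calculated relative to solvent-treated cultures.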
# [6] = NCI Yeast Anticancer Drug Screen. Data for the mlh1 rad18 strain (AID 175); details: S. cerevisiae mlh1 rad18 strain growth inhibition, active compounds read high; at 50.0 µM unless noted
# In short: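 Read-out is yeast growth inhibition, calculated against vehicle-only controls. The compound was applied to a strain engineered with DNA damage repair alterations.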
Structure (SMILES),growth inhibition [1],growth inhibition [2],growth inhibition [3],growth inhibition [4],growth inhibition [5],growth inhibition [6]
O=C1/C(=C/c2ccc(O)cc2)CCc2ccccc21,-21.6%,-6.35%,-2.1%,2.75%,11.9%,-34.2%
CC(=O)Oc1c(I)cc(Cc2nc(C)oc2C)cc1I,-41.1%,-1.15%,6.5%,1%,6.8%,-4.8%
CC1(C)CNC[C@]2(C)OCCCO[C@@]3(C)CNCC(C)(C)NC(=O)[C@](C)(CNCC(C)(C)NC3=O)OCCCO[C@](C)(CNCC(C)(C)NC2=O)C(=O)N1,-33.2%,-22.2%,-32.1%,0.5%,-17.1%,-46.2%
SCCNCc1ccccc1,20.9%,-13.1%,6.9%,9.85%,6.9%,10.2%
COc1nc(NC2OC(CO)C(O)C(O)C2O)c(I)c(=O)[nH]1 (stereo unspecified),5.3%,-3.4%,2%,-6.25%,-4.75%,21.8%
CCCCCCCCCCCCCCCCC(C(=O)O)C(O)(CC(=O)O)C(=O)O (stereo unspecified),2.8% and 41.7%,-14.7% and 16.6%,14.5% and 43.4%,-10.7% and 16.6%,-7.9% and 33.4%,7.25% and 31.6%
O=C(c1ccccc1)C(Oc1ccccc1)c1ccccc1 (stereo unspecified),39.5%,19.2%,37.8%,36%,6.9%,60%
CC(C)(CO)NCC(C)(C)[N+](=O)[O-],8.5%,2.25%,14.6%,-9.2%,6.95%,6.7%
CC1CCC(OC(=O)CCC2CCCCC2)CC1 (stereo unspecified),-1.6%,-12.1%,4.35%,-34.2%,-12.4%,-18.3%
CCSC(=O)C(F)(F)F,-9.95%,-47.9%,-51.4%,-1.2%,-18.1%,-25.6%
NC(C(=O)O)c1ccc(CBr)cc1 (stereo unspecified),9.5%,-12.3%,-10.2%,4.25%,-1.6%,-64.5%
CCc1cccc(C(C)C)c1NC(=O)C(=O)Nn1c(=S)[nH]c2ccccc2c1=O,-7.15%,-23.1%,-10.2%,2.75%,-17.2%,-12.6%
CN(C)C(Cc1cnc[nH]1)C(=O)N1CCCC1C(N)=O (stereo unspecified),-22.4%,-45.8%,-9.65%,-0.8%,-20.8%,5.85%
CC12CCC(CC1(Cl)Cl)C2 (stereo unspecified),9.75%,-5.8%,21.1%,14.3%,4.7%,26.9%
O=C1C=CC(=Nc2ccc3c(c2)-c2ccccc2C3)O1,3.2%,21%,5.05%,-9.9%,1.35%,12.1%
CCOC(=O)c1c(-c2ccc([N+](=O)[O-])cc2)cn(-c2ccc(OC)cc2)c1C,13.2%,7.1%,12.4%,4.35%,-0.65%,1%
CN(C)c1ccc(/C=N/Nc2nc3ccccc3c(=O)n2-c2ccccc2)cc1,-3.05%,-16.1%,6.55%,17.9%,26.1%,-3.7%
CCC(Cl)COP(=O)(OCC(Cl)CC)O/C(C)=C(\C)OP(=O)(OCC(Cl)CC)OCC(Cl)CC (stereo unspecified),13.8%,13.3%,27.4%,9.7%,0.4%,-1.7%
COc1ccc(N(C(=O)NCCO)c2ccccc2)cc1,-3.75%,-15.8%,14.9%,14.6%,-2.3%,26.7%
CC1(C)CCC(CC(=O)O)(CC(=O)O)CC1,-5.25%,8.8%,-1.7%,-17.3%,-2.9%,11.4%
CCN(CC)OC(=O)/C=C/c1ccccc1,2.05%,5.5%,-10.3%,20.2%,-3.3%,-4.45%

Structure (SMILES),growth inhibition [1],growth inhibition [2],growth inhibition [3],growth inhibition [4],growth inhibition [5],growth inhibition [6]
CCN(CC)c1ccc2c(c1)C(=O)c1ccccc1-2,-6.7%,27.6%,14.2%,15.8%,38.8%,30.6%
COC(=O)C1=C2C3(O)CC4CC5C3CCC(C)N5C24C2CCCC(OC)C2C1OC(=O)c1ccccc1 (stereo unspecified),-2.1%,-27.1%,17.9%,8.9%,0.7%,24.1%
Cc1[nH]c(=S)[nH]c1C,4.1%,9.5%,12.2%,10%,15.7%,12.6%
Cc1nc(Nc2nc3ccccc3[nH]2)[nH]c(=O)c1CCO,9.6%,5.4%,-7.3%,21.9%,15.8%,-6.45%
CCOc1ccccc1NC(=O)C(=O)C(C(=O)c1ccc2ccccc2c1)C1OC(=O)c2ccccc21 (stereo unspecified),-4%,4.35%,13.6%,-50%,12.5%,0.45%
Cc1ccc(C2=NN(c3ccccc3)C(c3ccccc3)C2NC2CCCCC2)cc1 (stereo unspecified),41.1%,-12.3%,19.6%,-27.4%,0.5%,10.3%
CC(C)NC(=O)c1ccc(Cl)cc1Cl,26.9%,27.9%,15.6%,10.9%,3.7%,12%
CCOC(=O)NNC(=O)Nc1ccc(O[Si](C)(C)C)cc1,13.4%,10%,10.3%,17.1%,9.75%,10.9%
O=C1CN(c2ccccc2)C(=O)CN1NCNN1CC(=O)N(c2ccccc2)CC1=O,-27.4%,2.1%,-1.5%,4.35%,-10%,-5%
S=C(NCc1cccc(Cl)c1)Nc1ccccc1,-4.65%,27.9%,14.2%,-24.9%,29.6%,24.4%
Cc1ccc(NC(=O)Oc2ccc(-c3ccccc3)cc2Br)c(Br)c1,52.1%,58%,54.6%,40%,51.9%,53.7%
OC(COc1cccc(C(F)(F)F)c1)CN1CCN(c2cccc(F)c2)CC1 (stereo unspecified),98.7% (active),99% (active),99.1% (active),97.9% (active),98.7% (active),99% (active)
CC(O)CNc1nc(N)[nH]c(=O)c1[N+](=O)[O-] (stereo unspecified),4.45%,2.35%,1.45%,-41.5%,-9.95%,-1.6%
C=CCCCCCCC=C,-23.6%,-43%,-4.1%,2.45%,-34.2%,-19.4%
Oc1c(CN2CCOCC2)ccc(CN2CCOCC2)c1O,13.4%,17.3%,-14.1%,4.55%,16.1%,35.5%
O=C(Nc1ccccc1)Nc1ccc([N+](=O)[O-])cc1[N+](=O)[O-],25.5%,5.95%,26.9%,19.7%,11.9%,20.6%
CC(O)C(O)C(O)C(O)c1nc2ccccc2[nH]1 (stereo unspecified),-18.4%,-3.35%,-20.6%,-37%,4.35%,9.9%
CCCCN(CCCC)CCCC(O)c1c2ccccc2nc2ccccc12 (stereo unspecified),-3.55%,-5.95%,7.6%,-13.9%,1.4%,12.6%
O=C(OC1C2C=COC(OC3OC(CO)C(O)C(O)C3O)C2C2(CO)OC12)c1ccc(O)cc1 (stereo unspecified),-0.15%,-6.45%,17.8%,18.6%,1.8%,-11.6%
CC(C)(C)N=NNc1cn(C2OC(CO)C(O)C2O)c(=O)[nH]c1=O (stereo unspecified),-16.3%,-17.6%,-16.9%,9.5%,-6.2%,-15.7%
